Assay results from article PMC11006913.

Assays:
Experiment in all cases: PBM; 200 nM protein, PBS
Conditions in all cases: dsDNA, one strand shown
HESX1 [1] = molecular target: HESX1 (Homo sapiens, UniProt Q9UBX0 95-180, R165K)
SHOX [2] = molecular target: SHOX (Homo sapiens, UniProt O15266 103-189)
ALX4 [3] = molecular target: ALX4 (Homo sapiens, UniProt Q9H161 200-286)
PRRX1 [4] = molecular target: PRRX1 (Homo sapiens, UniProt P54821 80-166, F113S)
ALX4 [5] = molecular target: ALX4 (Homo sapiens, UniProt Q9H161 200-286, Q225E)
HESX1 [6] = molecular target: HESX1 (Homo sapiens, UniProt Q9UBX0 95-180)
MSX2 [7] = molecular target: MSX2 (Homo sapiens, UniProt P35548 130-214, R199I)
ALX1 [8] = molecular target: ALX1 (Homo sapiens, UniProt Q15699 118-204, L144V)
SHOX [9] = molecular target: SHOX (Homo sapiens, UniProt O15266 103-189, R173C)
ALX1 [10] = molecular target: ALX1 (Homo sapiens, UniProt Q15699 118-204, L144R)
PROP1 [11] = molecular target: PROP1 (Homo sapiens, UniProt O75360 56-141)
HESX1 [12] = molecular target: HESX1 (Homo sapiens, UniProt Q9UBX0 95-180, R109Q)
PROP1 [13] = molecular target: PROP1 (Homo sapiens, UniProt O75360 56-141, R99H)
ALX3 = ALX3 (Homo sapiens, UniProt O95076 139-225, L168Q)
HESX1 [14] = molecular target: HESX1 (Homo sapiens, UniProt Q9UBX0 95-180, P111T)
PROP1 [15] = molecular target: PROP1 (Homo sapiens, UniProt O75360 56-141, F88S)
MSX2 [16] = molecular target: MSX2 (Homo sapiens, UniProt P35548 130-214, F161Y)
HESX1 [17] = molecular target: HESX1 (Homo sapiens, UniProt Q9UBX0 95-180, F115L)
ALX1 [18] = molecular target: ALX1 (Homo sapiens, UniProt Q15699 118-204)
PRRX1 [19] = molecular target: PRRX1 (Homo sapiens, UniProt P54821 80-166)
PRRX1 (Homo sapiens, UniProt P54821 80-166), sequence (P54821 80-166): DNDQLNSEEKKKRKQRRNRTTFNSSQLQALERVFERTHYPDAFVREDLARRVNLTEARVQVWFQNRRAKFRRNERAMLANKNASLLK

SHOX (Homo sapiens, UniProt O15266 103-189), sequence (O15266 103-189): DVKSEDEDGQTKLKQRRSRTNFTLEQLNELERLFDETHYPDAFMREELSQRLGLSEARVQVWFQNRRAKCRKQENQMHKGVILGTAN
HESX1 (Homo sapiens, UniProt Q9UBX0 95-180, R109Q), sequence (Q9UBX0 95-180 R109Q): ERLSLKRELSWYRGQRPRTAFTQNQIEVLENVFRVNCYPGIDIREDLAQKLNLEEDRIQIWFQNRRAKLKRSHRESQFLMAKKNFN
PROP1 (Homo sapiens, UniProt O75360 56-141), sequence (O75360 56-141): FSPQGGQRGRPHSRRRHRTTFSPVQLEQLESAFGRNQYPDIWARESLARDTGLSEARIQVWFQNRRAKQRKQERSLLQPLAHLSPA
PROP1 (Homo sapiens, UniProt O75360 56-141, R99H), sequence (O75360 56-141 R99H): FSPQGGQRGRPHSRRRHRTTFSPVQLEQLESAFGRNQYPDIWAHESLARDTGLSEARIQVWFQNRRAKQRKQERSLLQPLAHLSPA
ALX3, sequence (O95076 139-225 L168Q): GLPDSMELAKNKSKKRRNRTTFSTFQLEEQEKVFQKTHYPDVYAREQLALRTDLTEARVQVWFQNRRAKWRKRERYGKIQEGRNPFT
ALX1 (Homo sapiens, UniProt Q15699 118-204), sequence (Q15699 118-204): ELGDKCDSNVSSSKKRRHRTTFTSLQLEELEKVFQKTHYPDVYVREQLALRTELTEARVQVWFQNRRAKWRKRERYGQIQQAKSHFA
MSX2 (Homo sapiens, UniProt P35548 130-214, F161Y), sequence (P35548 130-214 F161Y): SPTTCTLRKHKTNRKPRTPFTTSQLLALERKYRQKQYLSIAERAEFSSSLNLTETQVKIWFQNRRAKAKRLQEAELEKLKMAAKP
PROP1 (Homo sapiens, UniProt O75360 56-141, F88S), sequence (O75360 56-141 F88S): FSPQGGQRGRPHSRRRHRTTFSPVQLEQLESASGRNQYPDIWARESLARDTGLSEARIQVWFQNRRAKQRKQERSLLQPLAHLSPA
HESX1 (Homo sapiens, UniProt Q9UBX0 95-180, P111T), sequence (Q9UBX0 95-180 P111T): as the sequence (Q9UBX0 95-180 R109Q) above, with Q15R, P17T counted along it
MSX2 (Homo sapiens, UniProt P35548 130-214, R199I), sequence (P35548 130-214 R199I): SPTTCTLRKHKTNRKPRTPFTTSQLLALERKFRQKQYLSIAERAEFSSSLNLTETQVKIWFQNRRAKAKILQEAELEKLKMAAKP
HESX1 (Homo sapiens, UniProt Q9UBX0 95-180), sequence (Q9UBX0 95-180): as the sequence (Q9UBX0 95-180 R109Q) above, with Q15R counted along it
HESX1 (Homo sapiens, UniProt Q9UBX0 95-180, F115L), sequence (Q9UBX0 95-180 F115L): as the sequence (Q9UBX0 95-180 R109Q) above, with Q15R, F21L counted along it
ALX4 (Homo sapiens, UniProt Q9H161 200-286, Q225E), sequence (Q9H161 200-286 Q225E): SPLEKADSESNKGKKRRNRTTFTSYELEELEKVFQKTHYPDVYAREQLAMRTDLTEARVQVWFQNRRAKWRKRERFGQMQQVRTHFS
ALX4 (Homo sapiens, UniProt Q9H161 200-286), sequence (Q9H161 200-286): as the sequence (Q9H161 200-286 Q225E) above, with E26Q counted along it
HESX1 (Homo sapiens, UniProt Q9UBX0 95-180, R165K), sequence (Q9UBX0 95-180 R165K): as the sequence (Q9UBX0 95-180 R109Q) above, with Q15R, R71K counted along it
PRRX1 (Homo sapiens, UniProt P54821 80-166, F113S), sequence (P54821 80-166 F113S): as the sequence (P54821 80-166) above, with F34S counted along it
ALX1 (Homo sapiens, UniProt Q15699 118-204, L144V), sequence (Q15699 118-204 L144V): as the sequence (Q15699 118-204) above, with L27V counted along it
ALX1 (Homo sapiens, UniProt Q15699 118-204, L144R), sequence (Q15699 118-204 L144R): as the sequence (Q15699 118-204) above, with L27R counted along it
SHOX (Homo sapiens, UniProt O15266 103-189, R173C), sequence (O15266 103-189 R173C): as the sequence (O15266 103-189) above, with R71C counted along it

AATTAAGT was tested, and the binding signal (HESX1 [1]) was 11.6 upbm affinity estimate (log intensity, higher = more binding, comparable within an allelic series), the binding signal (SHOX [2]) was 11.8 upbm affinity estimate (log intensity, higher = more binding, comparable within an allelic series) and the binding signal (ALX4 [3]) was 13.9 upbm affinity estimate (log intensity, higher = more binding, comparable within an allelic series). The binding signal (PRRX1 [4]) was 11.2 upbm affinity estimate (log intensity, higher = more binding, comparable within an allelic series), the binding signal (ALX4 [5]) was 13 upbm affinity estimate (log intensity, higher = more binding, comparable within an allelic series) and the binding signal (HESX1 [6]) was 11.6 upbm affinity estimate (log intensity, higher = more binding, comparable within an allelic series). For the same sequence, the binding signal (MSX2 [7]) was 12.2 upbm affinity estimate (log intensity, higher = more binding, comparable within an allelic series), the binding signal (ALX1 [8]) was 11.7 upbm affinity estimate (log intensity, higher = more binding, comparable within an allelic series) and the binding signal (SHOX [9]) was 9.31 upbm affinity estimate (log intensity, higher = more binding, comparable within an allelic series). The binding signal (ALX1 [10]) was 11.4 upbm affinity estimate (log intensity, higher = more binding, comparable within an allelic series), the binding signal (PROP1 [11]) was 11.3 upbm affinity estimate (log intensity, higher = more binding, comparable within an allelic series) and the binding signal (HESX1 [12]) was 8.53 upbm affinity estimate (log intensity, higher = more binding, comparable within an allelic series). For the same sequence, the binding signal (PROP1 [13]) was 11.2 upbm affinity estimate (log intensity, higher = more binding, comparable within an allelic series), the binding signal (ALX3) was 10.5 upbm affinity estimate (log intensity, higher = more binding, comparable within an allelic series) and the binding signal (HESX1 [14]) was 10.3 upbm affinity estimate (log intensity, higher = more binding, comparable within an allelic series). For the same sequence, the binding signal (PROP1 [15]) was 7.71 upbm affinity estimate (log intensity, higher = more binding, comparable within an allelic series), the binding signal (MSX2 [16]) was 12.9 upbm affinity estimate (log intensity, higher = more binding, comparable within an allelic series) and the binding signal (HESX1 [17]) was 7.65 upbm affinity estimate (log intensity, higher = more binding, comparable within an allelic series). For the same sequence, the binding signal (ALX1 [18]) was 12.3 upbm affinity estimate (log intensity, higher = more binding, comparable within an allelic series) and the binding signal (PRRX1 [19]) was 13.3 upbm affinity estimate (log intensity, higher = more binding, comparable within an allelic series).
With ATAATTGG the binding signal (HESX1 [1]) was 13.5 upbm affinity estimate (log intensity, higher = more binding, comparable within an allelic series), the binding signal (SHOX [2]) was 12.6 upbm affinity estimate (log intensity, higher = more binding, comparable within an allelic series) and the binding signal (ALX4 [3]) was 14 upbm affinity estimate (log intensity, higher = more binding, comparable within an allelic series). For the same sequence, the binding signal (PRRX1 [4]) was 11.5 upbm affinity estimate (log intensity, higher = more binding, comparable within an allelic series), the binding signal (ALX4 [5]) was 13.7 upbm affinity estimate (log intensity, higher = more binding, comparable within an allelic series) and the binding signal (HESX1 [6]) was 13.4 upbm affinity estimate (log intensity, higher = more binding, comparable within an allelic series). The binding signal (MSX2 [7]) was 13.1 upbm affinity estimate (log intensity, higher = more binding, comparable within an allelic series), the binding signal (ALX1 [8]) was 12 upbm affinity estimate (log intensity, higher = more binding, comparable within an allelic series) and the binding signal (SHOX [9]) was 9.98 upbm affinity estimate (log intensity, higher = more binding, comparable within an allelic series). For the same sequence, the binding signal (ALX1 [10]) was 11.7 upbm affinity estimate (log intensity, higher = more binding, comparable within an allelic series), the binding signal (PROP1 [11]) was 11.7 upbm affinity estimate (log intensity, higher = more binding, comparable within an allelic series) and the binding signal (HESX1 [12]) was 10 upbm affinity estimate (log intensity, higher = more binding, comparable within an allelic series). For the same sequence, the binding signal (PROP1 [13]) was 12 upbm affinity estimate (log intensity, higher = more binding, comparable within an allelic series), the binding signal (ALX3) was 10.9 upbm affinity estimate (log intensity, higher = more binding, comparable within an allelic series) and the binding signal (HESX1 [14]) was 12.1 upbm affinity estimate (log intensity, higher = more binding, comparable within an allelic series). For the same sequence, the binding signal (PROP1 [15]) was 7.6 upbm affinity estimate (log intensity, higher = more binding, comparable within an allelic series), the binding signal (MSX2 [16]) was 13.7 upbm affinity estimate (log intensity, higher = more binding, comparable within an allelic series) and the binding signal (HESX1 [17]) was 8.41 upbm affinity estimate (log intensity, higher = more binding, comparable within an allelic series). The binding signal (ALX1 [18]) was 12.6 upbm affinity estimate (log intensity, higher = more binding, comparable within an allelic series) and the binding signal (PRRX1 [19]) was 13.4 upbm affinity estimate (log intensity, higher = more binding, comparable within an allelic series).
CAATTAGA was tested, and the binding signal (HESX1 [1]) was 12.3 upbm affinity estimate (log intensity, higher = more binding, comparable within an allelic series), the binding signal (SHOX [2]) was 11.9 upbm affinity estimate (log intensity, higher = more binding, comparable within an allelic series) and the binding signal (ALX4 [3]) was 13.8 upbm affinity estimate (log intensity, higher = more binding, comparable within an allelic series). The binding signal (PRRX1 [4]) was 10.9 upbm affinity estimate (log intensity, higher = more binding, comparable within an allelic series), the binding signal (ALX4 [5]) was 12.8 upbm affinity estimate (log intensity, higher = more binding, comparable within an allelic series) and the binding signal (HESX1 [6]) was 12.5 upbm affinity estimate (log intensity, higher = more binding, comparable within an allelic series). The binding signal (MSX2 [7]) was 12.6 upbm affinity estimate (log intensity, higher = more binding, comparable within an allelic series), the binding signal (ALX1 [8]) was 11.4 upbm affinity estimate (log intensity, higher = more binding, comparable within an allelic series) and the binding signal (SHOX [9]) was 9.38 upbm affinity estimate (log intensity, higher = more binding, comparable within an allelic series). For the same sequence, the binding signal (ALX1 [10]) was 11.1 upbm affinity estimate (log intensity, higher = more binding, comparable within an allelic series), the binding signal (PROP1 [11]) was 11.4 upbm affinity estimate (log intensity, higher = more binding, comparable within an allelic series) and the binding signal (HESX1 [12]) was 8.75 upbm affinity estimate (log intensity, higher = more binding, comparable within an allelic series). The binding signal (PROP1 [13]) was 11.4 upbm affinity estimate (log intensity, higher = more binding, comparable within an allelic series), the binding signal (ALX3) was 10.4 upbm affinity estimate (log intensity, higher = more binding, comparable within an allelic series) and the binding signal (HESX1 [14]) was 10.9 upbm affinity estimate (log intensity, higher = more binding, comparable within an allelic series). For the same sequence, the binding signal (PROP1 [15]) was 7.51 upbm affinity estimate (log intensity, higher = more binding, comparable within an allelic series), the binding signal (MSX2 [16]) was 13.4 upbm affinity estimate (log intensity, higher = more binding, comparable within an allelic series) and the binding signal (HESX1 [17]) was 7.65 upbm affinity estimate (log intensity, higher = more binding, comparable within an allelic series). For the same sequence, the binding signal (ALX1 [18]) was 12.2 upbm affinity estimate (log intensity, higher = more binding, comparable within an allelic series) and the binding signal (PRRX1 [19]) was 13.2 upbm affinity estimate (log intensity, higher = more binding, comparable within an allelic series).
AATTATAA was tested, and the binding signal (HESX1 [1]) was 11.6 upbm affinity estimate (log intensity, higher = more binding, comparable within an allelic series), the binding signal (SHOX [2]) was 11.4 upbm affinity estimate (log intensity, higher = more binding, comparable within an allelic series) and the binding signal (ALX4 [3]) was 13.7 upbm affinity estimate (log intensity, higher = more binding, comparable within an allelic series). For the same sequence, the binding signal (PRRX1 [4]) was 11.4 upbm affinity estimate (log intensity, higher = more binding, comparable within an allelic series), the binding signal (ALX4 [5]) was 13.1 upbm affinity estimate (log intensity, higher = more binding, comparable within an allelic series) and the binding signal (HESX1 [6]) was 11.7 upbm affinity estimate (log intensity, higher = more binding, comparable within an allelic series). The binding signal (MSX2 [7]) was 12.4 upbm affinity estimate (log intensity, higher = more binding, comparable within an allelic series), the binding signal (ALX1 [8]) was 11.5 upbm affinity estimate (log intensity, higher = more binding, comparable within an allelic series) and the binding signal (SHOX [9]) was 9.09 upbm affinity estimate (log intensity, higher = more binding, comparable within an allelic series). For the same sequence, the binding signal (ALX1 [10]) was 11.2 upbm affinity estimate (log intensity, higher = more binding, comparable within an allelic series), the binding signal (PROP1 [11]) was 11 upbm affinity estimate (log intensity, higher = more binding, comparable within an allelic series) and the binding signal (HESX1 [12]) was 8.29 upbm affinity estimate (log intensity, higher = more binding, comparable within an allelic series). The binding signal (PROP1 [13]) was 10.8 upbm affinity estimate (log intensity, higher = more binding, comparable within an allelic series), the binding signal (ALX3) was 10.4 upbm affinity estimate (log intensity, higher = more binding, comparable within an allelic series) and the binding signal (HESX1 [14]) was 10.4 upbm affinity estimate (log intensity, higher = more binding, comparable within an allelic series). For the same sequence, the binding signal (PROP1 [15]) was 7.93 upbm affinity estimate (log intensity, higher = more binding, comparable within an allelic series), the binding signal (MSX2 [16]) was 13 upbm affinity estimate (log intensity, higher = more binding, comparable within an allelic series) and the binding signal (HESX1 [17]) was 7.89 upbm affinity estimate (log intensity, higher = more binding, comparable within an allelic series). The binding signal (ALX1 [18]) was 12.1 upbm affinity estimate (log intensity, higher = more binding, comparable within an allelic series) and the binding signal (PRRX1 [19]) was 13.3 upbm affinity estimate (log intensity, higher = more binding, comparable within an allelic series).
